Data published in PubChem BioAssay AID743314 (Broad Institute, 2014).
Entries with a potency or affinity are not part of this list. Records with an inconclusive call do not appear. Activity calls are given as the source filed them.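 How the source made its calls: active means fitted half-maximal concentration no higher than twice the top tested dose, in every repeat run; inconclusive means repeat runs disagree, poor fit, or flat partial inhibition; inactive means the rest.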

These compounds were tested against Endoplasmic reticulum aminopeptidase 1 (Homo sapiens) (UniProt Q9NZ08) (assay: inhibition of human ERAP1 enzyme activity – biochemical, cherry-pick, set 2, plate reader, dose response (AID 743314)). Conditions: Recombinant ERAP1, Leu-AMC fluorescence, 60 min; series mostly up to 11 µM.
Chain of Endoplasmic reticulum aminopeptidase 1 (Homo sapiens) (Q9NZ08 whole entry, looked up): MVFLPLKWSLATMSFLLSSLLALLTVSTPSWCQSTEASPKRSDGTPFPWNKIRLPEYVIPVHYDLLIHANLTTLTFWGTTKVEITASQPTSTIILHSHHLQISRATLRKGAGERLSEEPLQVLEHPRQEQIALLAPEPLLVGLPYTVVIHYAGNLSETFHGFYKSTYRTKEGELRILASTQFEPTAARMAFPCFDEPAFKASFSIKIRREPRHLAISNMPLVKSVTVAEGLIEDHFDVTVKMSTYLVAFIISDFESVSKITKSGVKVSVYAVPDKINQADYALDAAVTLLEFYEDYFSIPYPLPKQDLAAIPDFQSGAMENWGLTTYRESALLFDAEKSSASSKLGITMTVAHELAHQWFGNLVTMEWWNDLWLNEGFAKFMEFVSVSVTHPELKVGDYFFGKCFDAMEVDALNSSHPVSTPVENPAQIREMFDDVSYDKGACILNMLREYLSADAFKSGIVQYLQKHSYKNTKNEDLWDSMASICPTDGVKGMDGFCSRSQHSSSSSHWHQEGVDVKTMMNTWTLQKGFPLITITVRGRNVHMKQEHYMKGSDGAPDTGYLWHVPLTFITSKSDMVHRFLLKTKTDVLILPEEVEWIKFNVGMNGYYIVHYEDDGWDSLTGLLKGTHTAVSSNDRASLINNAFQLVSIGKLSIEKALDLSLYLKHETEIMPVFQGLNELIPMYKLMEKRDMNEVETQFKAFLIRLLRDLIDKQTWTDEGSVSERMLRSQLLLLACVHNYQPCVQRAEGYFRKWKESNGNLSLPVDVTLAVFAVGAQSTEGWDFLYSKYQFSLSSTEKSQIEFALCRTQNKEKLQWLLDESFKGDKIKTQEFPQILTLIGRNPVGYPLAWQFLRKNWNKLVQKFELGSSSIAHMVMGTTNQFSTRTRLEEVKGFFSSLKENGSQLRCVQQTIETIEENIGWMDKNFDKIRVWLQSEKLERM

outcome, inactive:
COc1ccc(CN(C)C[C@H]2Oc3c(NC(=O)NC4CCCCC4)cccc3C(=O)N([C@@H](C)CO)C[C@@H]2C)cc1
CCOc1ccc(NC(=O)C2CCCN2C(=O)Oc2ccccc2)cc1 (stereo not drawn)
CNc1cncc(-c2cccc(C(=O)N(C)C)c2)n1
COc1ccc(CN(C)C[C@H]2OCCCC[C@H](C)Oc3ccc(NS(=O)(=O)c4cccs4)cc3C(=O)N([C@H](C)CO)C[C@H]2C)cc1
O=C(O)c1ccccc1NS(=O)(=O)c1cccc(NS(=O)(=O)c2cc(Br)ccc2Br)c1
COc1ccc(CN(C)C[C@H]2OCCCC[C@@H](C)Oc3ccc(NS(=O)(=O)c4cccs4)cc3C(=O)N([C@H](C)CO)C[C@@H]2C)cc1
COc1ccc2c3c([nH]c2c1)[C@@H](CO)N(Cc1cc(F)ccc1F)CC31CN(C(=O)CN(C)C)C1
C[C@@H]1CN([C@H](C)CO)C(=O)c2cc(NS(=O)(=O)c3ccc(Cl)cc3)ccc2O[C@@H](C)CCCCO[C@@H]1CN(C)C
COc1ccc(C(=O)NCc2nnc(SCC(=O)NC3CCCCC3)n2C)cc1
Cc1cc(S(=O)(=O)c2cc3ccc(O)c(C)c3oc2=O)ccc1F
COc1ccc(CN(C)C[C@H]2OCCCC[C@H](C)Oc3ccc(NC(=O)Nc4ccc(F)cc4)cc3C(=O)N([C@@H](C)CO)C[C@@H]2C)cc1
CCN(CC)CCNC(=O)c1ccc(NC(=O)c2ccc(-n3cncn3)c([N+](=O)[O-])c2)cc1
COc1cccc(-c2ccc([C@H]3[C@H]4CN(C(=O)c5cccnc5)CC(=O)N4[C@H]3CO)cc2)c1
CC1CN(Cc2cc(=O)oc3cc(O)c(Cl)cc23)CC(C)O1 (stereo not drawn)
COC(=O)[C@H]1[C@H](CO)[C@H]2Cn3c(ccc(C4=CCCC4)c3=O)[C@H]2N1C(=O)C1CC1
COc1ccc(CN(C)C[C@H]2Oc3c(NC(=O)NC4CCCCC4)cccc3C(=O)N([C@H](C)CO)C[C@@H]2C)cc1
C[C@@H]1CN([C@H](C)CO)S(=O)(=O)c2ccc(-c3ccccc3)cc2O[C@H]1CN(C)S(C)(=O)=O
O=C(C[C@H]1CC[C@@H](NC(=O)Cc2ccccn2)[C@@H](CO)O1)NCCCN1CCOCC1
Cc1ccc(Cl)cc1NC(=O)CCC(=O)O
Cc1cc(C)cc(N2CC(c3nc4ccccc4n3C)CC2=O)c1 (stereo not drawn)
CCn1c(SCC(=O)NCc2ccccc2)nnc1C(CO)NC(=O)c1ccccc1 (stereo not drawn)
COc1ccc2c3c([nH]c2c1)[C@H](CO)NCC31CN(Cc2cc(F)ccc2F)C1
Cc1ccc(NC(=O)C(C)OC(=O)C2CC3CCCC(C2)C3=O)cc1S(=O)(=O)N1CCOCC1 (stereo not drawn)
CCc1ccccc1NC(=O)CCC(=O)N1CCN(C(C)=O)CC1
CCN1CCN(c2ccc(S(=O)(=O)N3CCCCC3)cc2NC(=O)c2ccccc2)CC1
CN1[C@@H]2c3ccc(/C=C/c4ccccc4)c(=O)n3C[C@@H]2[C@@H](CO)[C@@H]1C(=O)N1CCCCC1
COc1ccc(NC(=O)Nc2ccc3c(c2)C(=O)N([C@@H](C)CO)C[C@@H](C)[C@H](CN(C)Cc2ccc(C(=O)O)cc2)OCCCC[C@H](C)O3)cc1
Cc1cc(C)n2nc(C(=O)Nc3ccc(N4CCOCC4)cc3)nc2n1
C[C@@H]1CCCCO[C@@H](CN(C)C)[C@H](C)CN([C@@H](C)CO)C(=O)c2cc(NS(=O)(=O)c3ccc(Cl)cc3)ccc2O1
COc1ccccc1-c1cc(-c2ccccc2)nc(SCC(=O)O)c1C#N
COc1ccc2c3c([nH]c2c1)[C@H](CO)N(S(=O)(=O)c1cn(C)cn1)CC31CCN(CC2CCCCC2)CC1
COc1cc2cc(C(=O)N3CCN(Cc4ccc5c(c4)OCO5)CC3)c(=O)oc2cc1OC
COc1ccc(S(=O)(=O)N[C@@H]2C=C[C@H](CC(=O)NCc3ccccc3F)O[C@@H]2CO)cc1
COc1ccc(CN(C)C[C@@H]2Oc3ccc(NS(=O)(=O)c4ccc(C)cc4)cc3C(=O)N([C@@H](C)CO)C[C@@H]2C)cc1
Cc1c(O)ccc2c(CN3CCN(Cc4ccccc4)CC3)cc(=O)oc12
CC(Nc1ccc(F)cc1)=[N+](C)CCNS(=O)(=O)c1ccc(Cl)cc1
Cn1c(CCC(=O)Nc2cc(S(C)(=O)=O)ccc2Cl)nc2cc(S(=O)(=O)N3CCOCC3)ccc21
Cc1ccc(S(=O)(=O)N2CCN(C(=O)COC(=O)c3ccc(Cl)c(S(N)(=O)=O)c3)CC2)c(C)c1
